Laboratory results taken from PubChem BioAssay (Tox21).
Where “and” joins values, the source holds several entries; their conditions need not be identical. Identical values can stand only once. Results filed as inconclusive are left out. A call without a number means that no potency is given here. Calls of active or inactive are those of the source. Calls come from the whole dose curve.
Potency is the fitted concentration of half-maximal effect.

Assay: qHTS assay for small molecule agonists of the p53 signaling pathway (AID 651631); note: nearly all actives have a fitted effect of over 15% in size
Conditions: HCT-116 p53RE-bla reporter, beta-lactamase FRET ratio, 16 h; series mostly up to 73.3 µM
Description: U.S. Tox21 Program National Center for Advancing Translational Sciences [NCATS] NIH Chemical Genomics Center [NCGC] U.S. Environmental Protection Agency [EPA] National Institutes of Environmental Health Sciences [NIEHS] National Toxicology Program [NTP] U.S. Food and Drug Administration [FDA] Tox21 Assay Overview: p53, a tumor suppressor protein, is activated following cellular insult, including DNA damage and other cellular stresses. The activation of p53 regulates cell fate by inducing DNA repair, cell cycle arrest, apoptosis, or cellular senescence. The activation of p53, therefore, is a good indicator of DNA damage and other cellular stresses. The CellSensor p53RE-bla HCT-116 cell line (Invitrogen) contains a stably integrated beta-lactamase reporter gene under control of the p53 response elements. The activation of the reporter gene under culture conditions can be detected by fluorescence intensity. This cell line was used to screen the Tox21 compound library in a 1536-well plate format and to identify agonists that activate the p53 signaling pathway.
Tox21 Assay Protocol Summary: The p53RE-bla cells were dispensed at 4,000 cells/5 ul/well in 1536-well black wall/clear bottom plates using a Multidrop dispenser. After the assay plates were incubated at a 37 C/5% CO2 incubator for 5 hours, 23 nL of compounds dissolved in DMSO, positive controls or DMSO only was transferred to the assay plate by a pin tool. The plates were incubated at 37 C for 16 hours. After 1 uL of LiveBLAzerTM B/G FRET substrate was added using a Flying Reagent Dispenser, the plates were incubated at room temperature for 2 hours, and fluorescence intensity was measured by an Envision plate reader.
For `COP(=S)(OC)Oc1ccc(SC)c(C)c1`, the Potency was “inactive”.
For `C=C(C)C(=O)OCC(CC)CCCC` (stereo not given), the Potency was “inactive”.
In the case of `OCCCCO`, the Potency was “inactive”.
For `OCc1ccco1`, the Potency was “inactive”.
With `O=[N+]([O-])c1cc([As](=O)(O)O)ccc1O` the Potency was “inactive”.
For `CC(C)(C)C(=O)CCl`, the Potency was “inactive”.
For `COc1cc(-c2ccc(N)c(OC)c2)ccc1N`, the Potency was “inactive”.
In the case of `O=C(O)C1C(C(=O)O)C2(Cl)C(Cl)=C(Cl)C1(Cl)C2(Cl)Cl` (stereo not given), the Potency was “inactive”.
For `Cc1ccc(N=C=O)cc1N=C=O`, the Potency was “inactive”.
For `CN(C)CCC#N`, the Potency was “inactive”.
In the case of `C=CC(=O)OCC(CC)CCCC` (stereo not given), the Potency was “inactive”.
With `Cc1ccccc1N` the Potency was “inactive”.
In the case of `COC(=O)Nc1cccc(OC(=O)Nc2cccc(C)c2)c1`, the Potency was “inactive”.
With `Clc1cnc(Oc2ccc(Oc3ncc(Cl)cc3Cl)cc2)c(Cl)c1` the Potency was “inactive”.
For `CNC(=O)O/N=C/C(C)(C)S(C)(=O)=O`, the Potency was “inactive”.
In the case of `Cc1cccc(C)c1N`, the Potency was “inactive”.
In the case of `[N-]=[N+]=CC(=O)OC[C@H](N)C(=O)O`, the Potency was “inactive”.
With `Cc1ccc(O)c(C)c1` the Potency was “inactive”.
For `CC(=O)C1CCOC1=O` (stereo not given), the Potency was “inactive”.
With `CCOc1ccc(N)cc1` the Potency was “inactive”.
For `CC(C)c1cccc(C(C)C)c1O`, the Potency was “inactive”.
With `Cc1cc(Cl)ccc1OC(C)C(=O)O` (stereo not given) the Potency was “inactive”.
With `Nc1cc(Cl)cc(Cl)c1` the Potency was “inactive”.
For `CNC(=O)O/N=C/C(C)(C)SC`, the Potency was “inactive”.
In the case of `CCCCC(CC)C(=O)Cl` (stereo not given), the Potency was “inactive”.
In the case of `C=CC(=O)OCCCCCC(C)C`, the Potency was “inactive”.
In the case of `COP(=S)(OC)SCN1C(=O)c2ccccc2C1=O`, the Potency was “inactive”.
For `CC[N+](=O)[O-]`, the Potency was “inactive”.
With `CSc1nnc(C(C)(C)C)c(=O)n1N` the Potency was “inactive”.
With `O=C(O)CCCc1ccc(N(CCCl)CCCl)cc1` the Potency was 23.7 µM (active) and 61.4 µM (active) and 34.4 µM (active).
With `O=[N+]([O-])c1ccc(Cl)cc1` the Potency was “inactive”.
With `C=CCN=C=S` the Potency was “inactive”.
With `ClCCOCCCl` the Potency was “inactive”.
For `Cc1cccc(C)c1NC(=O)CN1CCCC1=O`, the Potency was “inactive”.
With `C[C@H]1C(=O)O[C@@H]2CCN3CC=C(COC(=O)[C@](C)(O)[C@]1(C)O)[C@H]23` the Potency was “inactive”.
In the case of `FC(F)(F)c1ccc(Cl)cc1`, the Potency was “inactive”.
With `OCC(O)CCl` (stereo not given) the Potency was “inactive”.
With `CN(C)C(=O)C(c1ccccc1)c1ccccc1` the Potency was “inactive”.
For `CNCC(O)c1ccc(O)cc1` (stereo not given), the Potency was “inactive”.
In the case of `C=CC#N`, the Potency was “inactive”.
